IL-1B inflam inh: blocks inflammasome-driven IL-1 beta release; THP-1 LPS/ATP IL-1B secretion, AlphaLISA, 16 h; active compounds read low; activity change, % at 57.5 µM; 360,000 compounds, 4.7% hits; AID 743279; in the data active means activity change below about -50%; inconclusive means mostly about -30% to -49%
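Secreted IL-1B measured by AlphaLISA bead assay after 16 h compound exposure of THP-1 cells; compounds (final up to 57.5 uM) added 1 h before LPS (250 ng/mL) and ATP (1.25 mM) stimulation; lower signal means less secretion.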
DT40 TDP1 no CPT: qHTS for Inhibitors of human tyrosyl-DNA phosphodiesterase 1 (TDP1): qHTS in cells in absence of CPT; AID 686978, 2013; Potency, µM (titrated, usually from 46.2 µM), for the others: at the top dose activity change, negative = growth inhibition, actives largely listed as inhibitors; 420,000 compounds, 15% hits; DT40 Tdp1-/- hTDP1 cells, no CPT, ATP luminescence, 48 h; further: potency means the concentration at half of the fitted maximal effect; nearly all actives have a fitted effect of over 55% in size
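Readout: luminescence from CellTiter-Glo after 30 min in the dark at RT. Cells: DT40 Tdp1-/- with stable hTDP1, 400/well. Exposure: compounds alone, ≥48 hr, 37 °C.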
12-LOX inh: blocks human arachidonate 12S-lipoxygenase | P18054 | purified 12hLO, xylenol orange hydroperoxide absorbance | Potency, µM (series often up to 108 µM), for inactives: at the top dose activity change, negative = inhibition, actives largely listed as inhibitors | 580,000 compounds, 1.1% hits | AID 1671190; further: potency means the concentration at half of the fitted maximal effect
Target sequence (P18054 whole entry, looked up): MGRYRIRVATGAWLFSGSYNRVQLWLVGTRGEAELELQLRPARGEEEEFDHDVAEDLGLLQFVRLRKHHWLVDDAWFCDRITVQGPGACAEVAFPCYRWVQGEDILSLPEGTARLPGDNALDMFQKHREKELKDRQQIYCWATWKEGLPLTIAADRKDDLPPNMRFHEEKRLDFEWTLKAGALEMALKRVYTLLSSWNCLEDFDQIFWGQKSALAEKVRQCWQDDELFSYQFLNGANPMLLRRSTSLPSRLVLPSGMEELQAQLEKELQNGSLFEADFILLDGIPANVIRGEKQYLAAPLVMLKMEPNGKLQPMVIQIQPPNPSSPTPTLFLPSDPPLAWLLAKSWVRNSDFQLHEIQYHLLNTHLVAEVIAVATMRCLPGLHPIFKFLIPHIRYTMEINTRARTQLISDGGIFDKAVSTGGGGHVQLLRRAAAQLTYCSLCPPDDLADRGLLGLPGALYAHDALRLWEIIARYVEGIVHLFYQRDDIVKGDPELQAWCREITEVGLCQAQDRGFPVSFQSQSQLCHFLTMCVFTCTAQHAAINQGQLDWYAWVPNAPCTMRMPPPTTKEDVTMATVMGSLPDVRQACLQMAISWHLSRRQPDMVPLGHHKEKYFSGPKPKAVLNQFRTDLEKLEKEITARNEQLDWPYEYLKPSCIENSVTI
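Hydroperoxide product was detected by ferrous iron/xylenol orange as the 573 to 405 nm absorbance ratio. Arachidonic acid at 40 uM (final) was turned over for 30 min at room temperature by 150 nM human 12hLO, pH 7.0 Hepes buffer, after 15 min compound preincubation.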
HT1080-NT tox: kills 2HG-producing HT-1080-NT fibrosarcoma cells | HT-1080-NT fibrosarcoma viability, CellTiter-Glo ATP luminescence, 48 h | Potency, µM (doses to about 46.1 µM), for the others: at the top dose activity, negative = less viability, most hits filed as cytotoxic | 360,000 compounds, 1.6% hits | AID 686970;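 further: NT is the 2HG producing partner of a matched IDH1 knockdown line; potency means the concentration at half of the fitted maximal effect; 0% = DMSO-treated cells and -100% = media-only wells without cells; nearly all actives have a fitted effect of over 55% in size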
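HT-1080-NT fibrosarcoma cells (2HG-overproducing), 750 cells/well in RPMI with 5% FBS, dosed after 2 h and incubated 48 h at 37C. CellTiter-Glo luminescence normalized to DMSO and no-cell wells; concentration-response curves fitted and classed.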
DT40 TDP1 CPT: growth inhibition of DT40 Tdp1-/-;hTDP1 cells with camptothecin (screen for TDP1 inhibitors); chicken DT40 Tdp1-/-;hTDP1 cells + 20 nM CPT, ATP luminescence, 48 h; Potency, µM (series often up to 46.2 µM), for the others: at the highest dose activity change, negative = growth inhibition, usual class: inhibitors; 420,000 compounds, 12% hits; further: potency means the concentration at half of the fitted maximal effect; nearly all actives have a fitted effect of over 55% in size
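Chicken DT40 Tdp1-/- cells complemented with human TDP1, 400 cells/well, exposed to compounds plus 20 nM camptothecin for at least 48 h at 37 C; viability read as ATP content by CellTiter-Glo luminescence.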
HT1080 IDH1KD tx: HT-1080 IDH1 knockdown cell toxicity (counter line) | HT-1080 IDH1 knockdown viability, ATP luminescence, 48 h | Potency, µM (highest dose often 46.1 µM), for inactives: at the highest dose activity, negative = toxicity, actives largely listed as cytotoxic | 360,000 compounds, 2% hits | AID 686971;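 further: potency means the concentration at half of the fitted maximal effect; 0% = DMSO wells and -100% = cell-free medium wells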
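HT-1080-IDH1KD cells (IDH1 knocked down), 750/well in RPMI with 5% FBS, treated with compound 48 h at 37 degrees C. Viability by CellTiter-Glo luminescence, normalised to DMSO and no-cell wells; concentration-response curves classed.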
* marks the source's active call; other numbers are inactive results; u = inconclusive; x = not tested or not shown; [ ] = dose if it differs, or a comment. The entries come from a sample that favours hits as a whole. Unless noted, the call rests on the fitted dose curve; in most records, active means well fitted curve in the direction sought with a large enough effect; inconclusive means small, poorly fitted or top-dose-only effect, or another doubt; inactive means no such curve, though single readings can be large; an effect the other way counts as inactive or inconclusive. Unless noted, on the % scale 0 is the no-effect control and ±100 the full control effect.

SMILES	IL-1B inflam inh	DT40 TDP1 no CPT	12-LOX inh	HT1080-NT tox	DT40 TDP1 CPT	HT1080 IDH1KD tx
CCOc1ccc(-c2cc(C(=O)NCCOC)[nH]n2)c(C)c1	18	-15%	u	21%	-18%	7%
c1ccc2c3c([nH]c2c1)-c1[nH]ncc1CC3	-28	u	-19%	u	16µM*	-29%
Cc1oc2c(O)c(O)ccc2c(=O)c1-c1ccc(Cl)cc1	22	u	5.6µM*	-9%	12%	-18%
Cn1cccc1/C=N/NC(=O)CNc1ccc2ccccc2c1	x	-17%	0%	-19%	12%	-3%
O=C(NC1CC1)c1cn(-c2ccccc2)nc1-c1cccnc1	x	x	18%	x	x	x
O=C(NC1C[C@H]2CC[C@@H](C1)N2C(=O)Cc1ccccc1Cl)c1ccncc1 (stereo partly specified)	x	x	50%	x	x	x
CCCCc1ccc(-c2ccccc2)nc1	x	x	25%	x	x	x
O=C(Nn1cc(C(=O)Nc2ccccc2F)c2ccccc2c1=O)c1cnccn1	17	u	3%	-23%	u	u
COc1ccc(Oc2c(C)oc3cc(OCC(=O)Nc4ccccn4)ccc3c2=O)cc1	x	x	-58%	x	x	x
COCC(=O)NC[C@H]1CCN(Cc2cccc(C)c2)C[C@H]1N(C)C	x	x	62%	x	x	x
CCC[C@@H](/C=C/C(=O)OCC)NC(=O)C(F)(F)F	x	x	-16%	x	x	x
CC1(C)C(=O)NCCN1C(=O)CSc1nccc(-c2ccc(Br)cc2)n1	-1	16µM*	-4%	u	u	u
CC(=Nc1ccccc1)C1=C(O)C(Cc2ccc(O)cc2)NC1=O (stereo unspecified)	31	0.0082µM*	-16%	0.58µM*	0.018µM*	u
CCc1ccc(NC(=O)C2CCN(S(=O)(=O)c3c(C)noc3/C=C/N(C)C)CC2)cc1	-27	9.2µM*	u	0%	u	1%
O=C(CC1SC(=O)N(c2ccccc2)C1=O)Nc1ccccc1 (stereo unspecified)	18	-25%	0%	0%	16µM*	u
FC(F)(F)c1cccc(NC(=S)N2CCN(c3cccc(C(F)(F)F)c3)CC2)c1	-2	15µM*	4%	-20%	u	u
COc1cccc(CN2CC[C@@]3(O)CCNC[C@H]3C2)c1OCCCn1ccnc1	x	x	45%	x	x	x
CCOc1cc(CNc2ccc(O)cc2)cc(Cl)c1OCc1ccccc1	x	16µM*	116%	x	21µM*	x
O=C(CN1CCN(Cc2ccccc2)CC1)Nc1cccc(Cl)c1Cl	-19	21µM*	-6%	3%	u	3%
CCc1ccccc1N(C)C(=O)c1cc2c(s1)-c1c(C)cccc1OC2	x	23µM*	-12%	x	23µM*	x
O=C(N/N=C/c1c(O)n(-c2ccccc2Cl)c(=O)c2ccccc12)C1COc2ccccc2O1 (stereo unspecified)	51	u	x	u	u	u
CCN1CCN(CCCNC(=O)c2ccc3c(c2)NC(=O)/C(=C\c2cccc(C)c2)S3)CC1	-87*	u	u	u	16µM*	7%
Cc1ccc(OCCn2c(CN(C)C(=O)c3ccco3)nc3ccccc32)cc1C	x	x	10%	x	x	x
Cc1nn(-c2ccccc2)c(N)c1C1(O)C(=O)N(C)c2ccccc21 (stereo unspecified)	10	u	-2%	-4%	23µM*	-1%
CC(C)c1ccc(NC(=O)c2cc(S(=O)(=O)NCC3COc4ccccc4O3)ccc2F)cc1 (stereo unspecified)	-69*	18µM*	-24%	u	23µM*	u
SMILES	IL-1B inflam inh	DT40 TDP1 no CPT	12-LOX inh	HT1080-NT tox	DT40 TDP1 CPT	HT1080 IDH1KD tx
CC(C)c1ccc(CC(=O)N2CCC2(C)C(=O)Nc2ccc3c(c2)OCCO3)cc1 (stereo unspecified)	-9	u	1%	-20%	-9%	-27%
O=[N+]([O-])c1ccc(Oc2cccc3cccnc23)c([N+](=O)[O-])c1	-29	6.5µM*	u	u	5.2µM*	23µM*
CC1CCN(c2c(NCC3CCC(C(=O)NCCc4ccc(Cl)cc4)CC3)c(=O)c2=O)CC1 (stereo unspecified)	u	-84%	-4%	2%	u	-6%
COc1ccc(C(C)=O)cc1CSc1nnc(Nc2c(C)cccc2C)s1	-28	u	-13%	0%	21µM*	5%
Cc1nc2ccc(C(=O)N3c4ccccc4CC3C)cc2s1 (stereo unspecified)	32	u	-6%	u	23µM*	18µM*
O=C(CCc1ncc(-c2ccc(F)cc2F)o1)NC1=NCCS1	x	x	-3%	x	x	x
Cc1ccccc1CN1CCCC(COc2ccccc2C(=O)N2CCCC2)C1 (stereo unspecified)	x	x	53%	x	x	x
O=C(c1cnccn1)N1CCCCCC1c1nnc(-c2ccccc2)o1 (stereo unspecified)	x	x	54%	x	x	x
O=C(OCC(=O)N1CCN(C(=O)c2ccco2)CC1)c1cc(-c2ccc(F)cc2)nc2ccccc12	-51*	-16%	-13%	-13%	-17%	-24%
COc1ccccc1N(C)S(=O)(=O)c1ccc(Cl)c(C(=O)OCc2c(C)noc2C)c1	u	23µM*	-1%	0%	u	-2%
O=C1CO[C@H]2CCN(Cc3ccccc3F)CC[C@@H]2N1Cc1ccccc1	x	x	-3%[176 µM]	x	x	x
O=C(Nc1ccc(F)cc1)N1CCCC(Cn2c(C3CC3)nc3cccnc32)C1 (stereo unspecified)	x	x	5%	x	x	x
CCN([C@H](CO)CC(C)C)S(=O)(=O)c1ccccc1	44	u	31%	-1%	u	7%
Cc1ccc(NC(=O)COc2ccccc2C(=O)NCc2ccccc2)cc1	u	u	152%	4%[9.24 µM]	u	u
CN(/C=C/C(=O)/C=C/N(C)c1ccccc1)c1ccccc1	x	x	16µM*	x	x	x
CC(O)(c1ccc(F)c(F)c1)c1nc(-c2ccc(Cl)cc2)cs1 (stereo unspecified)	0	u	u	u	u	23µM*
O=C(Cn1cnc2onc(-c3ccc(F)cc3)c2c1=O)Nc1cccc(C(F)(F)F)c1	x	21µM*	u	x	23µM*	x
CC1CC(=O)Nc2ccccc2N1C(=O)CSc1ncnc2sccc12 (stereo unspecified)	4	5%	40%	1%	13%	9%
CCOc1ccccc1NC(=O)c1nc(S(=O)(=O)Cc2cccc(C)c2)ncc1Cl	0	0.65µM*	41%	1%	1.2µM*	-4%
